# Source: PubChem BioAssay
# D3 antag: blocks the human D3 dopamine receptor | D3R cells, DiscoveRx beta-arrestin luminescence, antagonist mode; stronger effect = lower value | P35462 | 360,000 compounds, 2.5% hits | max response, negative = inhibition, %; in the data active = max response below about -50%; inconclusive = no clear call, values can overlap the other calls; also: % is scaled to controls: 0 for no effect and ±100 for the full control effect
#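 Cells expressing the human receptor were seeded at 1500 cells/well, incubated overnight at 37 degrees C in 5% CO2, then exposed to library compounds with dopamine controls for 90 minutes at 37 degrees C before luminescent detection.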
# B2AR arrestin: recruits beta-arrestin to the human beta2-adrenergic receptor; P07550; beta-arrestin recruitment to beta2AR, cell-based reporter; Potency, µM (top dose mostly 46.1 µM), for the others: top-dose activation, actives largely listed as activators; 330,000 compounds, 0.02% hits; AID 492947;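 also: potency is read from the fitted curve at half-maximal effect; 0% = DMSO controls and full agonism = EC100 isoproterenol or metaproterenol; nearly all actives have a fitted effect of over 65% in size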
# Target sequence (P07550 whole entry, looked up): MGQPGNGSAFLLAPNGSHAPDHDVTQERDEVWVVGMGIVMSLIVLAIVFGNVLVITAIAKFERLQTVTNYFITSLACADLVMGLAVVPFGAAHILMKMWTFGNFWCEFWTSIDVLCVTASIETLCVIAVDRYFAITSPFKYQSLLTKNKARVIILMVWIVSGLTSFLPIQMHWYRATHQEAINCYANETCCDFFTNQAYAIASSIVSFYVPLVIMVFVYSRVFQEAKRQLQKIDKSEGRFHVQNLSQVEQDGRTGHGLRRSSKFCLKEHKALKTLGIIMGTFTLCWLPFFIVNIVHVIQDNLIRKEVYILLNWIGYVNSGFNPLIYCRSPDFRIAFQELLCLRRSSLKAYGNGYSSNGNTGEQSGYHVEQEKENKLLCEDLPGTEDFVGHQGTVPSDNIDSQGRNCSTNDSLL
# mIDH1 inhibitor: human IDH1 R132H inhibition. O75874. IDH1-R132H enzyme, NADPH consumption, diaphorase/resazurin fluorescence. Potency, µM (titrated, usually from 76.6 µM), without a hit: at the top dose activity change, negative = inhibition, usual class: inhibitors. 390,000 compounds, 0.093% hits. AID 602179; also: potency is read from the fitted curve at half-maximal effect; % is scaled to controls: 0 for no effect and ±100 for the full control effect; nearly all actives have a fitted effect of over 65% in size
#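 IDH1-R132H (0.5 ug/mL) preincubated 30 min with compound, then NADPH (0.016 mM) and alpha-KG (2 mM) added; 80 min at RT, pH 7.5. Remaining NADPH coupled via diaphorase/resazurin to fluorescence (540/590 nm); concentration-response curves normalized to no-enzyme control.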
# DRD3 agonist: D3 dopamine receptor (human) agonism; max activation, %; D3R DiscoveRx beta-arrestin cells, luminescence, 90 min; P35462; 410,000 compounds, 0.58% hits; in the data active = max activation above about 30%; also: 0% is about no effect
#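 Agonist-mode cell screen: cells plated at 1500/well and incubated overnight at 37 °C, then exposed to library compounds for 90 min at 37 °C. Detection reagent was added for 30–60 min at room temperature, and luminescence was read.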
# Integrin act MD: activators of alpha7 integrin expression for muscular dystrophy; alpha7betagal myoblasts, beta-gal FDG fluorescence, 48 h; Potency, µM (titrated, usually from 38.3 µM), without a hit: at the top dose activation, most hits filed as activators; 350,000 compounds, 0.064% hits;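 also: potency is read from the fitted curve at half-maximal effect; 100% = response of the positive control SU9516; nearly all actives have a fitted effect of over 60% in size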
#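 alpha7betagal+/- myoblasts (passage 13, 250/well) treated 48 h at 37C with compounds at 1:260 dilution of DMSO stock. Lysed, then beta-galactosidase activity read as FDG fluorescence (ex 480/em 540) after 30 min, with pre-read for autofluorescence.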
# * marks the source's active call; other numbers are inactive results; ? = inconclusive; · = no result given; [ ] = dose if it differs, or a comment. Rows were chosen to be rich in hits. Some 2.9% of all compounds tested hit in one or more screens of this group. Unless noted, calls follow the shape of the dose curve; as a rule, active = well fitted curve in the direction sought with a large enough effect; inconclusive = small, poorly fitted or top-dose-only effect, or another doubt; inactive = no such curve, though single readings can be large; an effect the other way counts as inactive or inconclusive.
SMILES,D3 antag,B2AR arrestin,mIDH1 inhibitor,DRD3 agonist,Integrin act MD
O=[N+]([O-])c1cc(S(=O)(=O)N2CCCC2)ccc1O,-28,-3%,3%,1,-2%
O=C(Nn1c(O)c(C=C2N=c3ccccc3=N2)sc1=S)c1ccccc1Cl,-55*,0%,8%,-2,?
Cc1ccc(NC(=S)NC(=O)c2ccc(-c3ccc(Cl)cc3)o2)c(O)c1,-101*,0%,3%,-16,-50%
Nc1nnc(CC(=O)N/N=C/c2cc([N+](=O)[O-])cc(Br)c2O)s1,-109*,0%,2%,-19,34%
CC1CCCCN1Cc1c(C#N)c2ccccc2n1C (configuration not stated),-66*,·,1%,-11,-25%
COc1cc(CNC(=O)Nc2nc(C(N)CCc3ccccc3)cs2)cc(OC)c1OC (configuration not stated),0,·,·,-10,·
Cc1cc2c(c(=O)n1Cc1ccccc1)C1O[C@](c3ccsc3)(Cc3ccccc31)O2,·,0%[9.22 µM],·,·,·
CN(CC(=O)Nc1ccc(F)c(F)c1F)C(=O)c1ccc2c(c1)OCCO2,28,0%,0%,-1,-11%
COc1ccc(-c2cc(C#N)nc(N3CCN(C)CC3)n2)cc1,?,-1%,4%,-24,-28%
CC(=O)N1CCOc2cc(S(=O)(=O)NC(C)c3ccccc3)c(Cl)cc21 (configuration not stated),-61*,0%,8%,-15,26%
COc1ccc(C(=O)C2CCCN(Cc3cn[nH]c3-c3ccc(F)cc3)C2)cc1OC (configuration not stated),-23,0%,5%,-1,-29%
Cc1nc2nc(SCC(=O)Nc3cccc(Cl)c3)nn2c(C)c1Cc1ccccc1,·,·,-10%,13,·
O=C(N/N=C(\c1ccccc1)c1cccnc1)c1ccc(O)cc1,-3,3%,3%,4,-21%
CCCCN1CCC(CN2C(=S)NC[C@@H]2CC(C)C)CC1,-80*,·,22%,-46,16%
COc1ccc(NC(=O)CN2CCC(C)CC2)cc1,-69*,0%,1%,-20,31%
COc1ccc(Nc2nc3ccccc3n3nnnc23)cc1,-90*,0%,-4%,0,-2%
CCOc1cc(C(=S)N2CCOCC2)ccc1OS(=O)(=O)c1ccccc1[N+](=O)[O-],3,1.2µM*,-2%,0,-17%
CCn1cc(S(=O)(=O)c2cccc(C)c2)c(=O)c2cc(F)c(N3CCCC(C)C3)cc21 (configuration not stated),·,·,24%,-2,·
CCCCCc1cc(=O)oc2c(C(CCN3CCCCC3)c3ccc4c(c3)OCO4)c(OC)cc(OC)c12 (configuration not stated),-20,0%,1%[38.3 µM],-63,-44%
CCCc1[nH]nc2c1C(c1ccc(O)c(OC)c1)C(C#N)=C(N)O2 (configuration not stated),3,-1%,-1%,4,-31%
OC(COCc1cccs1)CN1CCN(c2cccc(Cl)c2)CC1 (configuration not stated),-56*,-1%,3%,-6,9%
NC(=O)C1(N2CCCCC2)CCN(Cc2ccc(Br)cc2)CC1,-115*,-1%,3%,-21,-19%
Clc1ccc(CN2CCC(Cc3ccccc3)CC2)cc1,-96*,0%,1%,-12,-8%
CC(=O)C1=C(C)NC2=C(C(=O)c3ccccc32)C1c1ccccc1 (configuration not stated),-52*,0%,-2%,-8,23%
C(=C\c1ccccc1)/CN1CCN(C(CCc2ccccc2)c2nnnn2C2CCCCC2)CC1 (configuration not stated),-59*,·,·,-20,·
SMILES,D3 antag,B2AR arrestin,mIDH1 inhibitor,DRD3 agonist,Integrin act MD
CC(=O)c1cn(CC(=O)Nc2ccccc2Cl)c2ccccc12,7,0%,2%,0,0%
CCN(CC)C(=O)CSc1nnc(-c2ccccn2)n1-c1ccccc1OC,1,0%,0%,1,-11%
CC(C)Oc1ccc(C(=O)CCN2CCCCC2)cc1,-78*,0%,7%,-5,-54%
COc1ccc(/C=C/CN2CCCC(CCC(=O)NCc3ccc(F)c(F)c3)C2)cc1 (configuration not stated),-55*,-1%,5%,-32,-66%
CC(C)C(=O)Nc1cccc(C(=O)OCC(=O)c2ccc(Cl)cc2Cl)c1,44,0%,0%,31*,-8%
CC(C)Oc1ccc(CNC(=O)C2CCN(c3nc4ccccc4nc3C(F)(F)F)CC2)cc1,·,·,-1%,-13,·
Fc1ccc(CN2CCCCCCC2)cc1,-26,0%,4%,0,20%
Cc1ccc2occ(CC(=O)N(Cc3ccc(C(C)C)cc3)C3CCS(=O)(=O)C3)c2c1 (configuration not stated),·,·,3%,5,·
Clc1cccc(N2CCN(c3nc4ccccc4n4nnnc34)CC2)c1,·,·,·,12,·
CC(=O)Nc1ccc(S(=O)(=O)N2CCC(c3nc4ccc(C)cc4[nH]3)CC2)cc1,-92*,4%,-3%,-1,7%
COC(=O)C1Cc2c([nH]c3ccccc23)C2(CCN(Cc3ccccc3)CC2)N1 (configuration not stated),-93*,5%,-1%,-23,-29%
Cc1cccc(C)c1OCC(O)CNC(C)(C)C (configuration not stated),-51*,0%,1%,0,-1%
COc1cccc(NC(=O)c2sc3nc(C)c(C(=O)Nc4ccc(Cl)cc4)c(-c4ccc(Br)cc4)c3c2N)c1,·,·,-19%,5,·
CCOc1ccc(CN2CCCC(CO)(Cc3ccc(F)cc3)C2)cc1 (configuration not stated),-20,0%,1%,-19,-48%
CNC1=CC(=O)CC(c2ccccc2)C1 (configuration not stated),-9,0%,-8%,1,-2%
COc1cc(/C=N/NC(=O)c2ccc(Cl)cc2)ccc1OCC(=O)N1CC(C)OC(C)C1 (configuration not stated),-54*,0%,1%,-24,-449%
COc1ccc(Nc2nc(Nc3ccc(OC)cc3)nc(-n3[nH]c(=O)c(C)c3C)n2)cc1,-59*,0%,1%,-16,1%
CCOC(=O)/C=C/[C@H]1Cc2ccccc2CO1,1,0%,1%,-11,8%
COC(=O)C(Cc1c[nH]c2ccccc12)NC(=O)c1ccccc1Br (configuration not stated),-3,0%,-5%,2,-34%
COc1ccc(CCC(C)NCc2ccc(Cl)c(Cl)c2)cc1 (configuration not stated),-55*,0%,-3%,-17,-54%
Fc1cccc(Cl)c1CSc1nnc(CNc2ccccc2)o1,1,0%,2%,-6,-16%
CCCCCc1cc(=O)oc2c(C(CCN3CCN(c4ccccc4)CC3)c3ccc(N(C)C)cc3)c(OC)cc(OC)c12 (configuration not stated),-52*,0%,-8%,-45,-42%
O=[N+]([O-])c1cccc(COc2cccc(CN3CCOCC3)c2)c1,-65*,·,11%,-37,-7%
